# Test results as given in PubChem BioAssay.
# Where “and” joins values, the source holds several entries; their conditions need not be identical. Equal entries are not always repeated. Calls of active or inactive are those of the source. Unless noted, no stated cut-off is given here; in the data, active means inhibition above about 80%; inactive means the rest.
# How the values were obtained:
# [1] = growth inhibition, single agent or in combination, cell-based, chromothripsis tumors, cisplatin or BGB combos (AID 1671449); conditions: LFS_MB_P medulloblastoma cells;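 further: cells exposed for 96 hours; 0% = vehicle DMSO and 100% = killing by high DMSO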
# [2] = growth inhibition, single agent and combos, cell-based, chromothripsis tumors, cisplatin or BGB combos (AID 1671450); conditions: HDN33 neuroblastoma cells, stronger effect = higher value;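 further: cells exposed to compound for four days; 0% = vehicle DMSO and 100% = cell killing by high DMSO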
# [3] = growth inhibition, single agents and combos, ICB984, cell-based, cisplatin or BGB combos, synergistic combos for chromothripsis tumors (AID 1671451; call rule not given here;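 further: cells exposed for 96 hours before readout; 0% = vehicle DMSO and 100% = killing by high DMSO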); conditions: ICB984 medulloblastoma cells, drug combinations, stronger effect = higher value
# [4] = growth inhibition, single agents and combos, LFS_MB_1R, cell-based, cisplatin or BGB combos, synergistic combos for chromothripsis tumors (AID 1671452); conditions: LFS_MB_1R medulloblastoma cells, stronger effect = higher value;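 further: cells exposed for 96 hours before readout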
# [5] = growth inhibition, single agents and combos, HTB85, cell-based, BGB or cisplatin IC20 combos, synergistic combos for chromothripsis tumors (AID 1671453); conditions: HTB85 osteosarcoma cells, drug combinations, stronger effect = higher value;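 further: cells exposed for 96 hours before readout; 0% = vehicle DMSO and 100% = high DMSO killing control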
# [6] = growth inhibition, single agents and combos, CRL2098, cell-based, BGB or cisplatin IC20 combos, synergistic combos for chromothripsis tumors (AID 1671454); conditions: CRL2098 osteosarcoma cells, drug combinations, stronger effect = higher value;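 further: cells exposed for 96 h before readout; 0% = vehicle DMSO and 100% = killing by high DMSO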
# [7] = growth inhibition, single agents and combos, HD-MB03, cell-based, BGB or cisplatin IC20 combos, synergistic combos for chromothripsis tumors (AID 1671455; in the data active means inhibition above about 83%;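 further: 0% = vehicle DMSO and 100% = high DMSO as cytotoxic control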); conditions: HD-MB03 medulloblastoma cells, stronger effect = higher value
# [8] = growth inhibition, single agents and combos, UWB1.289, cell-based, BGB or cisplatin combos, synergistic combos for chromothripsis tumors (AID 1671456); conditions: UWB1.289 ovarian carcinoma cells, stronger effect = higher value;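 further: cells exposed to compound for four days; 0% = vehicle DMSO and 100% = killing by high DMSO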
# [9] = growth inhibition, single agents and combos, LFS_MB_2R, cell-based, cisplatin combos, synergistic combos for chromothripsis tumors (AID 1671457); conditions: LFS_MB_2R medulloblastoma cells, stronger effect = higher value;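 further: cells exposed to compound for four days before readout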
# [10] = growth inhibition, MDA-MB-436, cell-based, BGB or cisplatin combos, synergistic combos for chromothripsis tumors (AID 1671458; call rule not given here;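 further: cells exposed for 96 hours; 0% = vehicle DMSO and 100% = killing by high DMSO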); conditions: MDA-MB-436 breast carcinoma growth inhibition, drug combinations, stronger effect = higher value
# [11] = UWB1.289_BRCA1 ovarian cancer growth, cell-based, BGB or cisplatin combinations (AID 1671459); conditions: UWB1.289 BRCA1 ovarian carcinoma, drug combinations, stronger effect = higher value
# [12] = drug combination toxicity in non-malignant astrocytes – cell-based, BGB or cisplatin IC20 combos, cytotoxicity control for chromothriptic childhood tumor combination screen (AID 1671460); conditions: Human astrocytes, viability inhibition, drug combinations, at 0.5 µM, stronger effect = higher value;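 further: cells exposed to compounds for 96 hours before viability readout; 0% = vehicle and 100% = killing control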
# [13] = BT084 cell growth, single and combined drugs, ICGC_MB145, cisplatin and BGB IC40 combos (AID 1671461); conditions: BT084 medulloblastoma cells, drug combinations, stronger effect = higher value;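 further: cells exposed to drugs for 96 hours; 0% = vehicle DMSO and 100% = high DMSO full killing control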
# [14] = RCMB18 cell growth, single agent and combined, cisplatin and BGB IC40 combos (AID 1671462); conditions: RCMB18 medulloblastoma cells, stronger effect = higher value;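 further: cells exposed to compound for four days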
# [15] = CRL1545 cell growth, single agent and combined, cisplatin and BGB IC20 combos (AID 1671464); conditions: CRL1545 osteosarcoma cells, stronger effect = higher value;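 further: cells exposed to compound for 96 hours before readout; 0% = vehicle DMSO and 100% = high DMSO killing control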
# [16] = at 0.5 µM, stronger effect = higher value
# [17] = measured here: combination with BGB IC20, at 0.005 µM
# [18] = measured here: combination with BGB IC40, at 0.005 µM
# [19] = measured here: combination with BGB IC40, at 0.05 µM
# [20] = measured here: combination with cisplatin, at 0.5 µM, stronger effect = higher value
# [21] = measured here: combination with cisplatin, at 5 µM, stronger effect = higher value
# [22] = measured here: with BGB IC20 combination, at 0.5 µM
# [23] = measured here: with cisplatin IC20 combination, at 0.5 µM
# [24] = measured here: 5 uM single agent, at 5 µM
# [25] = measured here: combination with cisplatin, at 0.5 µM
# [26] = measured here: combination with cisplatin, at 5 µM
# [27] = measured here: with BGB IC20, at 0.5 µM
# [28] = measured here: with BGB IC20, at 5 µM
# [29] = measured here: with cisplatin IC20, at 0.5 µM
# [30] = measured here: with cisplatin IC20, at 5 µM
# [31] = measured here: combination with BGB at IC20, at 0.5 µM
# [32] = measured here: combination with cisplatin at IC20, at 0.5 µM
# [33] = measured here: combo with BGB at IC20, at 0.5 µM
# [34] = measured here: combo with cisplatin at IC20, at 0.5 µM
# [35] = measured here: inhibition with BGB combination, at 0.05 µM
# [36] = measured here: inhibition with cisplatin combination, at 0.05 µM
# [37] = measured here: BGB combination, at 0.5 µM
# [38] = measured here: BGB combination, at 5 µM
# [39] = measured here: cisplatin combination, at 0.5 µM
# [40] = measured here: cisplatin combination, at 5 µM
# [41] = BGB combination, concentration series, at 5 µM
# [42] = cisplatin combination, concentration series, at 5 µM
# [43] = measured here: combo with BGB IC20
# [44] = measured here: combo with cisplatin IC20
# [45] = cisplatin combination, at 0.5 µM
# [46] = measured here: BGB IC40 combination 0.05 uM, at 0.05 µM
# [47] = measured here: BGB IC40 combination, at 0.05 µM
smiles,measurement,setting,value
O=c1cc(-c2ccc(O)cc2)[nH]c(=S)[nH]1,inhibition,[1]; [16],85.3% (active)
same,inhibition,[1]; [17],-1.36%
same,inhibition,[1]; [18],-7.24%
same,inhibition,[1]; [19],-1.51%
same,inhibition,[1]; [20],79.3%
same,inhibition,[1]; [21],3.08%
same,inhibition,"[2]; BGB combo, at 5 µM",-16.4%
same,inhibition,[2]; at 0.5 µM,-17.1% (inactive)
same,inhibition,"[2]; cisplatin combo, at 5 µM",-30.3%
same,inhibition,[2]; [22],-22.1%
same,inhibition,[2]; [23],-12.8%
same,inhibition,"[2]; single agent, at 5 µM",-27.7%
same,inhibition,"[3]; BGB IC20 combo, at 0.005 µM",-9.88%
same,inhibition,"[3]; BGB IC40 combo, at 0.005 µM",-25.6%
same,inhibition,"[3]; BGB IC40 combo, at 0.05 µM",-24.8%
same,inhibition,[3]; at 0.5 µM,-27.2% (inactive)
same,inhibition,"[3]; cisplatin combo, at 0.05 µM",-31.2%
same,inhibition,"[3]; cisplatin combo, at 0.5 µM",-50.4%
same,inhibition,"[3]; cisplatin combo, at 5 µM",-7.23%
same,inhibition,[3]; [24],-15.4%
same,inhibition,[4]; at 0.5 µM,-1.38% (inactive)
same,inhibition,[4]; [19],-3.87%
same,inhibition,[4]; [25],-24.1%
same,inhibition,[4]; [26],1.81%
same,inhibition,[5]; at 0.5 µM,-22.5% (inactive)
same,inhibition,[5]; [27],-21.9%
same,inhibition,[5]; [28],-6.6%
same,inhibition,[5]; [29],-20.1%
same,inhibition,[5]; [30],14%
same,inhibition,"[5]; single agent, at 5 µM",-1.02%
same,inhibition,[6]; at 0.5 µM,-53% (inactive)
same,inhibition,[6]; [31],-28.7%
same,inhibition,[6]; [32],-91.5%
same,inhibition,[7]; at 0.5 µM,-13.4% (inactive)
same,inhibition,[7]; [33],-10.4%
same,inhibition,[7]; [34],-24.5%
same,inhibition,[8]; at 0.5 µM,-11.6% (inactive)
same,inhibition,[8]; [35],-5.24%
same,inhibition,[8]; [36],-19.2%
same,inhibition,[9]; at 0.5 µM,-8.7% (inactive)
same,inhibition,[9]; [25],-16.1%
same,inhibition,[9]; [26],-5.06%
same,inhibition,[10]; at 0.5 µM,-9.32% (inactive)
same,inhibition,[10]; [37],-13.5%
same,inhibition,[10]; [38],-8.05%
same,inhibition,[10]; [39],-15.9%
same,inhibition,[10]; [40],-5.07%
same,inhibition,[11]; [41],-21.3%
same,inhibition,[11]; at 0.5 µM,-19.2% (inactive)
same,inhibition,[11]; [42],2.65%
same,inhibition,[12],-9.33% (inactive)
same,inhibition,[12]; [43],-17.6%
same,inhibition,[12]; [44],-15.4%
same,inhibition,[13]; at 0.5 µM,6.07% (inactive)
same,inhibition,[13]; [45],-1.5%
same,inhibition,"[13]; cisplatin combination, at 5 µM",-121%
same,inhibition,[13]; [46],27.5%
same,inhibition,"[13]; single agent, at 5 µM",15.9%
same,inhibition,[14]; at 0.5 µM,-1.5% (inactive)
same,inhibition,"[14]; cisplatin combo, at 5 µM",-3.95%
same,inhibition,[14]; [47],-13.5%
same,inhibition,[14]; [25],-10.5%
same,inhibition,"[14]; single agent, at 5 µM",21.7%
same,inhibition,[15]; at 0.5 µM,-18.8% (inactive)
same,inhibition,[15]; [22],-19.4%
same,inhibition,[15]; [23],-20.3%
same,inhibition,"[15]; single agent, at 0.05 µM",0.873%
same,inhibition,"[15]; single agent, at 5 µM",-68.2%
Nc1cc(F)ccc1NC(=O)/C=C/c1cnn(C/C=C/c2ccccc2)c1,inhibition,[1]; [16],19.7% (inactive) and -29.8% (inactive)
same,inhibition,[1]; [17],-27.4% and -4.91%
same,inhibition,[1]; [18],89.6% and -23%
same,inhibition,[1]; [19],10.4% and 0.325%
same,inhibition,[1]; [20],-17.2% and -44.8%
same,inhibition,[1]; [21],-14.4% and -23.8%
same,inhibition,"[2]; BGB combo, at 5 µM",-55.4% and -3.94%
same,inhibition,[2]; at 0.5 µM,-46.1% (inactive) and -1.14% (inactive)
same,inhibition,"[2]; cisplatin combo, at 5 µM",-62.1% and 12.2%
same,inhibition,[2]; [22],-50.1% and 0.078%
same,inhibition,[2]; [23],-34.6% and -2.05%
same,inhibition,"[2]; single agent, at 5 µM",-50.8% and -2.21%
same,inhibition,"[3]; BGB IC20 combo, at 0.005 µM",-16.5% and -7.2%
same,inhibition,"[3]; BGB IC40 combo, at 0.005 µM",-16% and 5.39%
same,inhibition,"[3]; BGB IC40 combo, at 0.05 µM",-9.88% and 2.13%
same,inhibition,[3]; at 0.5 µM,-33.8% (inactive) and -9.71% (inactive)
same,inhibition,"[3]; cisplatin combo, at 0.05 µM",-15.5% and -1.74%
same,inhibition,"[3]; cisplatin combo, at 0.5 µM",-45.9% and -17.3%
same,inhibition,"[3]; cisplatin combo, at 5 µM",-20.4% and -41.2%
same,inhibition,[3]; [24],-25.9% and -12.4%
same,inhibition,[4]; at 0.5 µM,-30.2% (inactive) and -13.5% (inactive)
same,inhibition,[4]; [19],-20% and -25.7%
same,inhibition,[4]; [25],-51.6% and -12%
same,inhibition,[4]; [26],-19.1% and 0.402%
same,inhibition,[5]; at 0.5 µM,-30% (inactive) and 0.99% (inactive)
same,inhibition,[5]; [27],-21.5% and 1.42%
same,inhibition,[5]; [28],-17.1% and -19.7%
same,inhibition,[5]; [29],-35.4% and -2.87%
same,inhibition,[5]; [30],19.9% and 1.46%
same,inhibition,"[5]; single agent, at 5 µM",-33.7% and -0.677%
same,inhibition,[6]; at 0.5 µM,-90.2% (inactive) and -24% (inactive)
same,inhibition,[6]; [31],-110% and -20.4%
same,inhibition,[6]; [32],-83.6% and -21.7%
same,inhibition,[7]; at 0.5 µM,-17.4% (inactive) and -5.34% (inactive)
same,inhibition,[7]; [33],-11.2% and -7.19%
same,inhibition,[7]; [34],-20.1% and 0.566%
same,inhibition,[8]; at 0.5 µM,-10.9% (inactive) and -4.29% (inactive)
same,inhibition,[8]; [35],-7.43% and -5.9%
same,inhibition,[8]; [36],-31.6% and -3.68%
same,inhibition,[9]; at 0.5 µM,-20.7% (inactive) and -11.8% (inactive)
same,inhibition,[9]; [25],-25.8% and -7.04%
same,inhibition,[9]; [26],-6.14% and -2.99%
same,inhibition,[10]; at 0.5 µM,-30.9% (inactive) and -9.97% (inactive)
same,inhibition,[10]; [37],-13.1%
same,inhibition,[10]; [38],-3.22% and -1.12%
same,inhibition,[10]; [39],-59.9% and -6.82%
same,inhibition,[10]; [40],8% and 15.6%
same,inhibition,[11]; [41],-29.7% and 12%
same,inhibition,[11]; at 0.5 µM,-22.5% (inactive) and -3.56% (inactive)
same,inhibition,[11]; [42],-4.42% and 12.4%
same,inhibition,[12],2.29% (inactive) and 8.32% (inactive)
same,inhibition,[12]; [43],16.9% and 12.5%
same,inhibition,[12]; [44],-7.65% and 10.5%
same,inhibition,[13]; at 0.5 µM,-9.17% (inactive) and 0.933% (inactive)
same,inhibition,[13]; [45],-6.82% and -1.46%
same,inhibition,"[13]; cisplatin combination, at 5 µM",-105% and 25.2%
same,inhibition,[13]; [46],-19.8% and -24.1%
same,inhibition,"[13]; single agent, at 5 µM",-7.33% and 11.8%
same,inhibition,[14]; at 0.5 µM,2.62% (inactive) and -10.6% (inactive)
same,inhibition,"[14]; cisplatin combo, at 5 µM",-19.2% and 26.8%
same,inhibition,[14]; [47],-14.2% and 7.18%
same,inhibition,[14]; [25],9.23% and 6.5%
same,inhibition,"[14]; single agent, at 5 µM",5.68% and -6.78%
same,inhibition,[15]; at 0.5 µM,-28.2% (inactive) and -6.93% (inactive)
same,inhibition,[15]; [22],-50.8% and -4.55%
same,inhibition,[15]; [23],-18.7% and -8.13%
same,inhibition,"[15]; single agent, at 0.05 µM",-48.6% and -13.2%
same,inhibition,"[15]; single agent, at 5 µM",23.9% and 22.7%
